Screening results: PubChem, several laboratories
sdo1 growth = growth rescue of sdo1-depleted yeast, primary screen, S. cerevisiae, bone marrow failure model. S. cerevisiae sdo1-depleted JHY4D growth rescue, OD600 30 h; stronger effect = higher value; pdr5 snq2 efflux-pump mutant strain. z-score at 10 µM. hit rate 0.21% among 140,000. AID 817, 2007;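 active means z-score above 3 at both the 24 hr and the 30 hr optical density reads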;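 further: z-score against mean and SD of all compound wells on the same plate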
PLK1 PBD inh = Plk1 polo box domain binding inhibitors, primary screen, biochemical, fluorescence polarization; hit rate 0.13% among 97,000; AID 693, 2007; Plk1 PBD phosphopeptide binding; Serine/threonine-protein kinase PLK1 (Homo sapiens), P53350; inhibition, %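 (tested at about 20 µM)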; in the data active means inhibition above about 34%, passing the limit was not always enough
Target sequence (P53350 whole entry, looked up, the tested form may be a part): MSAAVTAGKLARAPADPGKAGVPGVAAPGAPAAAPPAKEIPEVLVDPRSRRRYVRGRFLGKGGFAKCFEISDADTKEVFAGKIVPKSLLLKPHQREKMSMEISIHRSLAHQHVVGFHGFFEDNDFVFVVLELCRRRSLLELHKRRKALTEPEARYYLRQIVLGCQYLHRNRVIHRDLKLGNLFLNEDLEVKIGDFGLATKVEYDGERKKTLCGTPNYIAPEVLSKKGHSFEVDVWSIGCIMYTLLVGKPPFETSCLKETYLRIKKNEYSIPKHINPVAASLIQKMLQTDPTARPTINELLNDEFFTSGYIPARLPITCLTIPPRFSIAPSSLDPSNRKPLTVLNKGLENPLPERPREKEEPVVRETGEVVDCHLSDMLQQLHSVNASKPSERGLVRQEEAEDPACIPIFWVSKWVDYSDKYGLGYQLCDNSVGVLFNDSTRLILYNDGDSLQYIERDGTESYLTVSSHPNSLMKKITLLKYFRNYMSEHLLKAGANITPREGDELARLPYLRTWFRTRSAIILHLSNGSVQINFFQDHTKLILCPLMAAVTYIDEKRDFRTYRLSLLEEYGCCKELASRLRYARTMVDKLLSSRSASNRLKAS
DAT uptake mod = changed hDAT dopamine uptake under cocaine IC80, either direction, primary screen, cocaine antagonist project, cell-based, LLC-PK1 hDAT, [14C]-dopamine uptake, MLSMR; hit rate 1.3% among 110,000; AID 449768, 2010; Sodium-dependent dopamine transporter (Homo sapiens), Q01959; B-score at 10 µM; LLC-PK1 hDAT cells, [14C]-dopamine uptake with cocaine IC80; actives deviate in either direction;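 active means Z score or B-score, a plate-position-corrected score, falls beyond the plate's 99.7% confidence bounds, in either direction; inactive means both scores lie inside the 99.7% bounds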;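 further: scored against the spread of the other compound wells on the same plate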
PLK1 inh = human PLK1 kinase inhibitors, primary screen, biochemical, TR-FRET. Serine/threonine-protein kinase PLK1 (Homo sapiens), P53350. recombinant PLK1 kinase, TR-FRET peptide phosphorylation. inhibition, % at 10 µM. hit rate 0.53% among 97,000;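 active means inhibition of 50% or more in the single-concentration screen; inactive means inhibition below 50%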;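 further: 0% = DMSO max control and 100% = H-89 dihydrochloride min control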
Pyk2 oligo antag = antagonists of Pyk2 self-association, primary screen, Q293 cells, FERM NanoBiT luminescence, HTS; stronger effect = lower value; z-score (the deposit names both 25 µM and 10 µM); hit rate 0.83% among 99,000;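 active means Z-score of -3 or lower, scaled per plate to the spread of control and sample wells; inactive means z-score above -3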;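 further: negative z-score means lost luminescence so less FERM oligomerization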
Cav32 inh = Cav3.2 calcium influx blockers – cell-based, Fluo-4 calcium fluorescence, FDSS, MLSMR library, primary screen; AID 449739, 2010; B-score at 10 µM; Voltage-dependent T-type calcium channel subunit alpha-1H (Homo sapiens), O95180; Cav3.2-expressing cells; stronger effect = lower value; hit rate 4% among 100,000;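 active means single-dose well whose peak fluorescence ratio is a statistical outlier from its plate by either plate-standardised score or position-corrected B-score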
Active calls of the source: *; . = no result given. Rows were chosen to be rich in hits. Some 4.7% of all compounds tested hit in one or more screens of this group.

SMILES | sdo1 growth | PLK1 PBD inh | DAT uptake mod | PLK1 inh | Pyk2 oligo antag | Cav32 inh
CC1(C)Oc2ccc(C(=O)N3CCOCC3)cc2N(CC(=O)N2CCOCC2)C1=O | 0.77 | -1 | -1.6 | -16 | -0.16 | 0.93
COc1ccc(C2C3=C(CC(C)(C)CC3=O)Nc3cc4c(cc32)OCO4)cc1 (stereo not given) | -1.6 | 12 | 2.5* | -17 | -1.3 | -0.59
Cn1cc(/C=N/n2cnc3scc(-c4ccccc4)c3c2=O)c2ccccc21 | -0.69 | -13 | 0.62 | 3 | -0.57 | -4*
COc1ccc(CCNC(=O)CCSc2nc(-c3ccco3)cc(C(F)(F)F)n2)cc1 | -1.5 | -11 | 0.002 | -5 | 0.3 | -1.1
Cc1ccc(S(=O)(=O)Oc2ccc(C3C4=C(CCCC4=O)N(CCC(=O)O)C4=C3C(=O)CCC4)cc2Cl)cc1 | 1.7 | . | . | . | . | .
CCOC(=O)c1cccc2c1-c1ccccc1/C2=N/O | -1.6 | -8 | 0.46 | -1 | -2.4 | -0.81
CC(C)Oc1cc2oc(=O)c3c(c2cc1Cl)CCC3 | -0.62 | 2 | 0.53 | -2 | 1.2 | -1.5
Cc1nc(NC(=O)c2ccc(Cl)cc2)nc2cc3c(cc12)OCO3 | 0.97 | . | . | . | . | .
CCCCC(NC(=O)c1ccccc1)C(=O)OCC(=O)N1c2ccccc2Sc2ccccc21 (stereo not given) | -0.86 | -13 | -0.47 | -10 | -0.9 | -7.2*
CN(CC(=O)Nc1ccc(F)c(F)c1)S(=O)(=O)c1cccc2nsnc12 | -0.25 | 1 | 0.71 | 8 | 0.22 | -0.26
O=C1c2cccc3c(N4CCCCC4)ccc(c23)C(=O)N1CCO | -0.99 | -141 | 0.29 | -30 | -0.77 | -6.1*
CCCCCCCCn1c(=O)c(C(=O)OCC)c(O)c2ccccc21 | -0.18 | 3 | 0.2 | -6 | 0.81 | -7.4*
CNc1ncc(Cc2ccccc2)s1 | 1.2 | . | . | . | . | .
C#CCN(C)Cc1ccccc1 | 1.7 | . | -0.18 | . | . | -0.85
O=C(NCc1ccco1)C(c1ccc(F)cc1)N(CC1CCCO1)C(=O)Cn1nnc2ccccc21 (stereo not given) | 1 | 8 | -0.03 | -11 | 1.1 | -4.9*
C#CC(CO)N(CCN(Cc1ccccc1)C(C#C)CO)Cc1ccccc1 (stereo not given) | -1.4 | -22 | 0.16 | -2 | -0.44 | -6.7*
CC1CN(Cc2cc(=O)[nH]c(C(C)C)n2)CC(C)O1 (stereo not given) | 0.94 | 12 | -0.017 | -8 | 0.34 | 0.64
Cc1cc(C)c(C#N)c(SCC(=O)c2ccc(Cl)cc2Cl)n1 | -0.89 | -14 | -1.2 | -4 | -1.6 | 0.061
COC(=O)C[C@H]1c2cc(F)ccc2S(=O)(=O)N1Cc1ccccc1 | . | . | -0.42 | . | . | 0.91
O=C(NCc1ccccc1)c1cccc(COc2ccccc2Cl)c1 | -1.3 | -12 | -0.45 | -3 | 0.01 | -6.5*
O=C(Cn1nnc(-c2ccccc2)n1)OCc1ccccc1 | 0.62 | 0 | 0.8 | -2 | 0.62 | -0.035
CC1(C)Cc2nc3sc4c(=O)n(CC(=O)NCc5ccccc5)cnc4c3cc2CO1 | -0.56 | 3 | -2.9* | -8 | -0.45 | 0.31
Cc1oc(-c2ccccc2F)nc1CS(=O)(=O)CC(=O)N1CCc2ccccc21 | -0.95 | . | -0.59 | . | . | -4.7*
CN1CCc2nc(SCc3ccc(Cl)cc3)c(C#N)c(-c3cccs3)c2C1 | . | 26 | 1.6 | -6 | . | -2.1
CC(C)N(CCNC(=O)c1cn(C)c2ccc(S(=O)(=O)N(C)C)cc2c1=O)Cc1ccccc1 | 0.22 | -2 | 1.3 | 59* | . | 1.2
SMILES | sdo1 growth | PLK1 PBD inh | DAT uptake mod | PLK1 inh | Pyk2 oligo antag | Cav32 inh
OCCn1c(-c2ccc3c(c2)OCO3)csc1=Nc1ccccc1 | -1.3 | -5 | 0.41 | -9 | -0.72 | -5.4*
CCOc1cc(/C=N/NC(=O)CNc2cccc(C)c2)ccc1OC(=O)c1ccccc1 | -1.2 | -13 | 2.2 | -11 | -1.1 | -3.9*
CCOC(=O)c1ccc(N2C(=O)c3n[nH]c(C)c3C2c2ccc(OC)cc2OC)cc1 (stereo not given) | -0.45 | 3 | 0.64 | 1 | -3.2* | 0.82
COc1ccccc1N(CC(=O)Nc1cc(C)on1)S(=O)(=O)c1ccc(Cl)cc1 | -1.1 | 19 | -0.17 | -5 | -0.77 | -2.4*
CN(C)c1nc(SCCOC(=O)Nc2ccccc2)nc(N(C)C)n1 | -1 | -11 | 0.58 | -8 | -0.22 | -4.7*
Cc1ccc2cc(CCNC(=O)Cc3cccs3)c(=O)[nH]c2c1 | 0.32 | . | . | . | . | .
CCc1nnc(NC(=O)C2Cc3ccccc3CN2S(=O)(=O)c2cccs2)s1 (stereo not given) | -1.1 | -1 | 0.81 | -6 | -1.7 | -0.14
Cc1nn(C)c(C(=O)Nc2ccc(Cl)c([N+](=O)[O-])c2)c1Cl | -0.63 | . | . | . | . | .
Cc1nn(C)cc1/C=C/C(=O)c1ccc(O)cc1 | -0.11 | . | . | . | . | .
COc1ccc(C(=O)NNC(=S)NC(=O)c2cc(-c3ccccc3)nc3ccccc23)cc1 | 0.63 | 5 | . | -9 | -1 | .
O=S(=O)(Nc1cccc(CCc2ccccn2)c1)c1ccc2ccccc2c1 | -0.87 | -25 | 2.3 | -6 | 0.36 | -4.4*
CCOc1ccc(C(=O)NCc2ccco2)cc1 | 0.94 | . | 0.78 | . | 0.47 | -0.0055
CCn1c(SCC(=O)Nc2nc(-c3ccccc3)cs2)nnc1-c1ccccc1O | -2.1 | -8 | -0.011 | -11 | -3.1* | .
C=CCn1c(=O)c2c3c(sc2n2c(Nc4ccccc4)nnc12)CCCC3 | -2.2 | 10 | 0.48 | -11 | -3.7* | 0.55
C=CCNC(=S)NNC(=O)c1cccn(Cc2ccc(Cl)c(Cl)c2)c1=O | 1.2 | -5 | 0.08 | -19 | 1.2 | -5.9*
CCOC(=O)/C(C#N)=C1\CCCN1CC(N)=S | 1.3 | . | . | . | . | .
Oc1ccc(Br)cc1CNn1cnnc1 | 0.24 | -6 | -0.97 | -10 | 0.3 | -3.8*
COc1ccc(Cl)cc1-c1n[nH]c(=S)n1C1CCCCC1 | -0.19 | -5 | 1.3 | -4 | 0.19 | -5*
